Experimental data as given in PubChem BioAssay (NCI).
This is part of a sample that, as a whole, favours compounds with a hit. Of some 83,000 tested, about 20% had one in any assay.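 Single-concentration screen, 48 h exposure, 96-well plates. Endpoint: percent growth. Below 10 = active.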 A number with no mark means an inactive call. Activity calls are given as the source filed them.

system: HT29 colon; assay: NCI-60 one-dose screen, 48 h (100 = growth as untreated, 0 = no growth, -100 = all killed); conditions: 10 µM unless noted
Method: Growth inhibition of the HT29 human tumor cell line is measured as a screen for anti-cancer activity. Cells are grown in 96 well plates and exposed to the test compound for 48 hours. Compounds are tested at a single concentration, which is 10^-5 M for most compounds. The reported endpoint is percent growth (GI% or GIPRCNT), where numbers from 0 - 100% represent growth inhibition, and numbers from -100% - 0 represent cell death. For example, a value of 40 represents 60% growth inhibition. A value of 0 means no net growth occurred over the course of the experiment. A value of -40 indicates 40% of cells at the beginning of the experiment died by the end of the experiment. A value of -100 means all cells are dead at the end of the experiment.
NCI-60 Human Tumor Cell Lines Screen was performed using the standard one-dose NCI protocol, which is described in more detail at https://dtp.cancer.gov/discovery_development/nci-60/default.htm.
Compounds with GIPRCNT values below 10 were considered active. Activity score was based on GIPRCNT using the following formula: […]
Score is 0 for GIPRCNT values of 100 or above, 50 for GIPRCNT values of 0, and 100 for GIPRCNT values of -100.

SMILES	growth
CCCCCCCCCCSc1ncnc2nc[nH]c12	90.9%
CN1CCN(Cc2ccc(NC(=O)c3[nH]ncc3Nc3ccnc4ccnn34)cc2)CC1	67%
O=C1c2ccccc2C(=O)c2c1cccc2-n1nnc2ccccc21	106%
S=C(Nc1ccc(C2=NCCN2)cc1)Nc1ccc(C2=NCCN2)cc1	101%
CCN(CC)CCCNCCCNc1cc(OC)cc2cccnc12	40%
N#Cc1c2ccccc2c2n1-c1ccccc1OC(c1ccccc1)C2=O (stereo not given)	23.1%
CCCCCCC/C(=N\N=C(N)N)c1ccc(O)cc1	3.57% (active)
COc1ccc(C2=NN(C(C)=O)C(c3cc(OC)c(OC)c(OC)c3)C2)cc1 (stereo not given)	103%
Cc1ccccc1-c1cc(Cc2ccccc2O)c(=O)[nH]n1	139%
CC[C@@H]1OC(=O)[C@H](C)[C@@H](O[C@H]2C[C@@](C)(OC)[C@@H](O)[C@H](C)O2)[C@H](C)[C@@H](O[C@@H]2O[C@H](C)C[C@H](N(C)C)[C@H]2O)[C@](C)(O)C[C@@H](C)[C@@H]2N[C@@H](COCCOC)O[C@H]([C@H]2C)[C@]1(C)O	103%
Fc1ccc(-c2nnc(-c3c(-c4ccc(F)cc4)nc4ncccn34)o2)cc1	93.2%
O=C(N1CCC(CN=c2cc3n(-c4ccc(Cl)cc4)c4ccccc4nc-3cc2Nc2ccc(Cl)cc2)CC1)N1CC1	-97.9% (active)
COc1ccccc1[C@H]1c2[nH]c3ccccc3c2C[C@H]2C(=O)N(CCCCCCC(=O)NO)CC(=O)N12	23.4%
O=C(Nc1ccc(Oc2ccc(NC(=O)Nc3ccc([N+](=O)[O-])cc3)cc2)cc1)Nc1ccc([N+](=O)[O-])cc1	8.5% (active)
C[n+]1ccc(Nc2ccc(NC(=O)c3ccc(Nc4cc[n+](C)c5ccc(N)cc45)cc3)cc2)cc1	96.9%
NC(=O)c1ncn([C@@H]2O[C@H](CO)[C@@H](O)[C@H]2O)n1	52.5%
O=C(Nc1ccncc1)C(=O)c1cn(S(=O)(=O)c2cccc(F)c2)c2ccccc12	1.12% (active)
CN1C(=O)/C(=C/c2nc(-c3cccc(F)c3)n3ccccc23)c2ccccc21	89%
ClC1=C(Cl)C(Cl)=C(Cl)C1=C/C=C/c1ccccc1	7.03% (active)
C/C(=N/N=C(N)N)c1ccc(Cl)cc1	80.9%

SMILES	growth
Cc1ccc(NC(=O)COC(=O)c2ccc(S(=O)(=O)N3CCCCCC3)cc2)cc1	106%
O=C1Nc2ccc(F)cc2/C1=C/c1nc(-c2ccc(F)cc2)n2ccccc12	95.6%
NC(N)=NC(N)=NCCCc1ccccc1	68.2% [100 µM]
COc1ccc(C(=O)COc2cccc(/C=C3\Oc4ccc5ccccc5c4C3=O)c2)cc1	46.2%
CCOC(=O)c1c2c(c(C)n1Cc1ccccc1)-c1nc(N)ncc1CC2	115%
C[C@]12CC[C@@H]3c4ccc(O)cc4CC[C@H]3[C@@H]1CC[C@@H]2NS(=O)(=O)c1cccc(Br)c1	61.6%
O=C(C(Br)Br)C(Br)C(Br)c1ccccc1 (stereo not given)	-5.3% (active)
CN(C)c1ccc2c(c1)/C(=N/O)c1ccccc1-2	81.4%
CCN(CC)CCNc1ccc(Cl)cc1Cl	101%
O=C1C(Cl)=C(N=Nc2c(Cl)c(O)c3ccccc3c2O)C(=O)c2ccccc21	76.3%
O=C1OCCCCCCCCCC#Cc2ccccc21	70.8%
Clc1nc(Cl)c2ncn(-c3ccccc3)c2n1	43.4%
Cn1cc(-c2csc(-c3cn(C)c4ncccc34)n2)c2cc(F)cnc21	69.8%
CN(C)c1ccc(/C=C(\C#N)c2nc3ccccc3c(=O)[nH]2)cc1	87.6%
COc1cc(C2NC(c3ccc(Cl)cc3)C(C)/C(=N/NC(N)=S)C2C)cc(OC)c1OC (stereo not given)	64.7%
O=C1Cc2cc(CCN3CCN(CCOCCO)CC3)c(Cl)cc2N1Cc1ccc(-c2ccccc2-c2nn[nH]n2)cc1	94.2%
COc1ccc(-c2cn(-c3ccccc3)c(-c3ccccc3)n2)cc1OC	19.4%
c1ccc2c(c1)[nH]c1c2cc[n+]2cc3c(cc12)CCCC3	18.5%
COc1cc2c(c(OC)c1OC)-c1ccc(NN(C(=O)c3ccccc3)C(=O)c3ccccc3)c(=O)cc1[C@@H](NC(C)=O)CC2 (tested in a mixture with another compound)	6.31% (active)
COc1cc(C2=NN(C(C)=O)C(c3ccc(OC(C)=O)cc3OC(C)=O)O2)c(OC(C)=O)c2ccccc12 (stereo not given)	29.9%
